Test results taken from PubChem BioAssay (NCATS).
Inconclusive results are not listed. Activity calls are given as the source filed them. Unless noted, calls come from the whole dose curve; as a rule, active = well fitted inhibition curve with a large enough effect; inconclusive = small, poorly fitted or top-dose-only effect; inactive = flat fitted curve, though single readings scatter.

Tests used:
[1] = Drug repurposing screens with cells derived from glioblastoma tumor samples (AID 1345199); conditions: GBM patient neurospheres viability, ATP luminescence, 48 h; note: nearly all actives have a fitted effect of over 40% in size; note: potency is the fitted concentration of half-maximal effect; for activity, negative = cell killing: % is set by controls: 0 for no effect and ±100 for the full control effect
Outline: (§1)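 Primary testing used CD133+ neurospheres from four GBM patients, seven concentrations, 48 h exposure and ATP-based viability; confirmation added three slower-growing patient lines.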

astro = control astrocytes; assay: as above; conditions: viability, ATP luminescence, 48 h; series mostly up to 45.9 µM
Outline: as §1

[2] = biological target: Nuclear receptor subfamily 1 group I member 2 (Rattus norvegicus) (UniProt Q9R1A7); assay: qHTS assay for small molecule activators of the rat pregnane X receptor (rPXR) signaling pathway (AID 651751; call rule not given here; note: 0% is about no effect); conditions: rPXR reporter cells, luciferase (One-Glo), 24 h
[3] = qHTS assay for small molecule activators of the human pregnane X receptor (PXR) signaling pathway (AID 720659; call rule not given here; note: 0% is about no effect); conditions: DPX-2 HepG2 CYP3A4-luciferase, 24 h; series mostly up to 92.3 µM
[4] = at 45.9 µM (top of the series), tumour line B
[5] = at 45.9 µM (top of the series), tumour line D
[6] = at 46.1 µM (top of the series), tumour line C
[7] = at 46 µM (top of the series), tumour line A

Chain of Nuclear receptor subfamily 1 group I member 2 (Rattus norvegicus) (Q9R1A7 whole entry, looked up): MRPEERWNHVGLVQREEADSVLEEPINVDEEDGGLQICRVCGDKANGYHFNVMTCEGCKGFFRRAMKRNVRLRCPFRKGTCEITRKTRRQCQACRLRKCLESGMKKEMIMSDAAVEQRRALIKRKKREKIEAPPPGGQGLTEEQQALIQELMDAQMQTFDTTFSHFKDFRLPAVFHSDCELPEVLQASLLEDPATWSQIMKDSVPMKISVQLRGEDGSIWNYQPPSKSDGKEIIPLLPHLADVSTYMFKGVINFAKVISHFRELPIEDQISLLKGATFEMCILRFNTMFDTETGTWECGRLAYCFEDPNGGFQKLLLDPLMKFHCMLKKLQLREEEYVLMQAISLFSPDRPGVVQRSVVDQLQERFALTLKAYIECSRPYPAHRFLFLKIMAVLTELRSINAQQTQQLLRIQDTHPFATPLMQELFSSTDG

Cc1cccc(C)c1NC(=O)NC1=CCCN1C
inactive: activity, negative = cell killing [1, 4] -5.38% | activity, negative = cell killing [1, 5] -0.755% | activity, negative = cell killing [1, 6] 0.0506% | Potency (astro)

OCl
inactive: activity, negative = cell killing [1, 4] -3.7% | activity, negative = cell killing [1, 5] -8.71% | activity, negative = cell killing [1, 7] -24.4% | activity, negative = cell killing [1, 6] -3.94% | max response [2] -4.49% | outcome [3]

CCC[C@@H]1C[C@@H](C(=O)N[C@@H]([C@H]2O[C@H](SC)[C@H](O)[C@@H](O)[C@H]2O)[C@H](C)Cl)N(C)C1
inactive: activity, negative = cell killing [1, 4] 1.77% | activity, negative = cell killing [1, 5] -7.32% | activity, negative = cell killing [1, 7] -25.1% | Potency (astro)

O=C[C@H](O)[C@@H](O)[C@@H](O)[C@H](O)CO
inactive: activity, negative = cell killing [1, 4] -11.6% | activity, negative = cell killing [1, 5] 0.16% | activity, negative = cell killing [1, 6] 10.2% | Potency (astro)

O=C(O)CCCC/C=C(\c1ccccc1)c1cccnc1
inactive: activity, negative = cell killing [1, 4] -6.07% | activity, negative = cell killing [1, 5] -10.6% | activity, negative = cell killing [1, 6] -17.1% | Potency (astro)

CC[C@H]1OC(=O)[C@H](C)[C@@H](O[C@H]2C[C@@](C)(OC)[C@@H](O)[C@H](C)O2)C(C)[C@@H](O[C@@H]2O[C@H](C)C[C@H](N(C)C)[C@@H]2O)[C@](C)(OC)C[C@@H](C)C(=O)[C@H](C)[C@@H](O)[C@]1(C)O (stereo partly drawn)
inactive: activity, negative = cell killing [1, 4] -10.3% | activity, negative = cell killing [1, 5] -27.7% | activity, negative = cell killing [1, 6] 2.27% | Potency (astro)

NC(N)=O
inactive: activity, negative = cell killing [1, 4] -9.26% | activity, negative = cell killing [1, 5] -11.1% | activity, negative = cell killing [1, 7] -23.3% | activity, negative = cell killing [1, 6] 7.05% | Potency (astro) | max response [2] 3.1% | outcome [3]

O=C(OC[C@H]1O[C@](O)(COC(=O)c2cccnc2)[C@@H](OC(=O)c2cccnc2)[C@@H]1OC(=O)c1cccnc1)c1cccnc1
inactive: activity, negative = cell killing [1, 4] -19% | activity, negative = cell killing [1, 5] -0.117% | activity, negative = cell killing [1, 6] -25.9% | Potency (astro)

CCc1cn([C@H]2C[C@H](O)[C@@H](CO)O2)c(=O)[nH]c1=O
inactive: activity, negative = cell killing [1, 4] -28.6% | activity, negative = cell killing [1, 5] -5.04% | activity, negative = cell killing [1, 7] -8.93% | Potency (astro)

CC1CCC(NC(=O)N(CCCl)N=O)CC1 (stereo not drawn)
inactive: activity, negative = cell killing [1, 4] -5.97% | activity, negative = cell killing [1, 5] 0.785% | activity, negative = cell killing [1, 6] -19.7% | Potency (astro)

FC(F)(F)C(F)(F)C(F)(F)C(F)(F)C(F)(F)C(F)(F)F
inactive: activity, negative = cell killing [1, 4] -7.96% | activity, negative = cell killing [1, 5] -23% | activity, negative = cell killing [1, 6] -26.4% | Potency (astro)

Oc1cc(O)cc(O)c1
inactive: activity, negative = cell killing [1, 4] -4.88% | activity, negative = cell killing [1, 5] -12.8% | activity, negative = cell killing [1, 6] -10.5% | Potency (astro)

CC(C)(COP(=O)(O)OP(=O)(O)OC[C@H]1O[C@@H](n2cnc3c(N)ncnc32)[C@H](O)[C@@H]1OP(=O)(O)O)C(O)C(=O)NCCC(=O)NCCS (stereo partly drawn)
inactive: activity, negative = cell killing [1, 4] -4.74% | activity, negative = cell killing [1, 5] -6.02% | activity, negative = cell killing [1, 7] -28.8% | Potency (astro)

Cc1ncc[nH]1
inactive: activity, negative = cell killing [1, 4] -1% | activity, negative = cell killing [1, 5] -14.2% | activity, negative = cell killing [1, 7] -4.28% | activity, negative = cell killing [1, 6] -3.58% | Potency (astro) | max response [2] 1.58% | outcome [3]

CO[C@H]1C[C@H](O[C@@H]2/C(C)=C/C[C@@H]3C[C@@H](C[C@]4(CC[C@H](C)[C@@H](C5CCCCC5)O4)O3)OC(=O)[C@@H]3C=C(C)/C(=N/O)[C@H]4OC/C(=C\C=C\[C@@H]2C)[C@]43O)O[C@@H](C)[C@@H]1O
active: Potency ([1]; tumour line A) 10 µM | Potency ([1]; tumour line D) 20 µM
inactive: activity, negative = cell killing [1, 6] -8.72% | Potency (astro)

CN[C@@H]1[C@@H](O)[C@@H](O[C@@H]2[C@@H](O)[C@H](OC3OC(CN)=CCC3N)[C@@H](N)C[C@H]2N)OC[C@]1(C)O (stereo partly drawn)
inactive: activity, negative = cell killing ([1]; at 20 µM (top of the series), tumour line C) 5.74% | activity, negative = cell killing ([1]; at 21.2 µM (top of the series), tumour line B) -6.65% | activity, negative = cell killing ([1]; at 21.3 µM (top of the series), tumour line A) -25.4% | Potency (astro)

CO/N=C(\C(=O)N[C@@H]1C(=O)N2C(C(=O)[O-])=C(C[n+]3ccc(N)n3CCO)CS[C@H]12)c1csc(N)n1
inactive: activity, negative = cell killing [1, 4] -6.9% | activity, negative = cell killing [1, 5] -6.66% | activity, negative = cell killing [1, 6] -25.8% | Potency (astro)

[O]=[Bi][O]C(=O)[O][Bi]=[O]
inactive: activity, negative = cell killing [1, 4] -5.84% | activity, negative = cell killing [1, 5] -17.8% | activity, negative = cell killing [1, 6] 0.454% | Potency (astro)

CC(C)CN(C[C@@H](OP(=O)(O)O)[C@H](Cc1ccccc1)NC(=O)O[C@H]1CCOC1)S(=O)(=O)c1ccc(N)cc1
inactive: activity, negative = cell killing [1, 4] -7.11% | activity, negative = cell killing [1, 5] -11.4% | activity, negative = cell killing [1, 6] -18.7% | Potency (astro)

Cc1ccc(S(=O)(=O)NCl)cc1
inactive: activity, negative = cell killing [1, 4] -6.22% | activity, negative = cell killing [1, 5] 7.3% | activity, negative = cell killing [1, 7] -22.9% | activity, negative = cell killing [1, 6] -11.3% | Potency (astro) | max response [2] -0.198% | outcome [3]

CC[C@H]1OC(=O)[C@H](C)[C@@H](O[C@H]2C[C@@](C)(OC)[C@@H](O)[C@H](C)O2)[C@H](C)[C@@H](O[C@@H]2O[C@H](C)C[C@H](N(C)C)[C@H]2O)[C@](C)(O)C[C@@H](C)CN(C)[C@H](C)[C@@H](O)[C@]1(C)O
active: Potency ([1]; tumour line A) 5.01 µM
inactive: activity, negative = cell killing [1, 4] -13.7% | activity, negative = cell killing [1, 5] -25.4% | activity, negative = cell killing [1, 6] -5.95% | Potency (astro) | max response [2] -1.6% | outcome [3]
